From PubChem
IMPase cell inh: membrane-permeable compound that blocks inositol monophosphatase. CHO-M1 cells, IP1 accumulation, HTRF TR-FRET ratio. P97697. inhibition (IP1 accumulation), % at 46.1 µM. AID 901. 120,000 tested, under 10 active; active = well fitted curve in the direction sought with a large enough effect in the signal ratio, not every such curve was filed as active; inconclusive = small, poorly fitted or top-dose-only effect, or a change in a side signal; inactive = no such curve, though single readings can be large or run the other way; the % refers to the signal ratio;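 also: cells stimulated with carbachol in lithium chloride buffer; plate controls were DMSO basal wells for no effect and reference inhibitor wells for full effect; higher means more IMPase inhibition seen as more IP1 and lower FRET ratio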
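The IP-One HTRF competitive assay in carbachol-stimulated CHO-M1 cells quantifies cellular IP1. Compounds spanned up to 46 uM final, and activity is expressed as AC50 from concentration-response fits of the ratio and donor data.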
HPGD block: inhibitors of human 15-hydroxyprostaglandin dehydrogenase (HPGD); P15428; purified HPGD, NADH fluorescence kinetic, PGE2 substrate; Potency, µM, without a hit: at the top dose activity change, negative = inhibition, actives largely listed as inhibitors; 150,000 tested, 4.3% active; AID 894; active = well fitted inhibition curve with a large enough effect, not every such curve was filed as active; inconclusive = small, poorly fitted or top-dose-only effect, or another doubt; inactive = no such curve, though single readings can be large or run the other way; also: potency is read from the fitted curve at half-maximal effect
Target sequence (P15428 whole entry, looked up): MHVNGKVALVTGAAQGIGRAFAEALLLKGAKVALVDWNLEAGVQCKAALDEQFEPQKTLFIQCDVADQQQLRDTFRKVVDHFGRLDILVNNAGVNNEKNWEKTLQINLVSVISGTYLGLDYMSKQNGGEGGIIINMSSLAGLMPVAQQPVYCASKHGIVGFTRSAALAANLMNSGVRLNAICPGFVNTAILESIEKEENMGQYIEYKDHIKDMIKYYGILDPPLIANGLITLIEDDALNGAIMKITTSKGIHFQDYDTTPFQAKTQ
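20 nM HPGD preincubated 15 min at room temperature with compound in 50 mM Tris-HCl pH 8, 0.01% Tween 20. Started with 1 mM NAD+ and 30 uM prostaglandin E2; NADH fluorescence (360/450 nm) read 5 times over 30-s intervals, last minus first.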
ALDH1A1 block: ALDH1A1 (human) enzyme inhibition | Potency, µM (highest dose often 75.3 µM), for the others: at the top dose activity, negative = inhibition, usual class: inhibitors | P00352 | 220,000 tested, 7.3% active | AID 1030 | Purified ALDH1A1, NADH fluorescence, propionaldehyde substrate; active = well fitted inhibition curve with a large enough effect, not every such curve was filed as active; inconclusive = small, poorly fitted or top-dose-only effect, or another doubt; inactive = no such curve, though single readings can be large or run the other way;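 also: potency is read from the fitted curve at half-maximal effect; plate controls were no enzyme wells and a reference inhibitor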
Target sequence (P00352 whole entry, looked up): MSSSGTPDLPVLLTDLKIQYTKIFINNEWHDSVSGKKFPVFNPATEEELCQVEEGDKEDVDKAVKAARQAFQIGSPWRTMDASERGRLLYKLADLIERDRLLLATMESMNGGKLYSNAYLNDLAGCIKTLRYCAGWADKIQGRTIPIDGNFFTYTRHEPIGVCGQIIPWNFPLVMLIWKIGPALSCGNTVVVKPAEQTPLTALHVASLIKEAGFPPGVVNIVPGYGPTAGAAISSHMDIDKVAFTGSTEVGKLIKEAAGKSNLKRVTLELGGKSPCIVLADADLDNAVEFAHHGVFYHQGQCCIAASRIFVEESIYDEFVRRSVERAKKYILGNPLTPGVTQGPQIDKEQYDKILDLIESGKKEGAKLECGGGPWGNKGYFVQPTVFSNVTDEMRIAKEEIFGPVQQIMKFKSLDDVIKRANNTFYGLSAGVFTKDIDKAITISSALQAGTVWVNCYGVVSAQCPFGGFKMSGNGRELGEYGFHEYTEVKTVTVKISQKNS
NPSR antag: blocks cAMP signaling of the human neuropeptide S receptor | Q6W5P4 | Potency, µM (series often up to 38.3 µM), inactives show at the highest dose activity change, negative = inhibition, usual class: inhibitors | 220,000 tested, 1% active | AID 1461 | CHO-NPSR cells, cAMP TR-FRET, antagonist mode; also: potency is read from the fitted curve at half-maximal effect; nearly all actives have a fitted effect of over 50% in size
PNC inhibitor: inhibitors of perinucleolar compartment assembly; activity change (PNC), negative = inhibition, % at 10 µM; PC3M PTB-GFP, PNC prevalence imaging, 16 h; hits give low values; 140,000 tested, 3.1% active;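 active = readout at or below -70, meaning at least 70% loss of cells showing the perinucleolar compartment, a nuclear body marking cancer cells; inconclusive = readout between -30 and a set limit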;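 also: plate controls were DMSO wells for no effect and camptothecin positive control wells for full effect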
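Compounds are pinned in duplicate onto adhered PC3M cells stably expressing GFP-tagged PTB and incubated 16 h at 37 C. Cells are then fixed, nuclei stained with Hoechst, and PNC-positive cells counted.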
IMPase Li inh: IMPase inhibition in cells with lithium potentiation. CHO-M1 cells, IP1 TR-FRET (IP-One), carbachol + lithium. Potency, µM (series often up to 59.4 µM), without a hit: top-dose activity, negative = IMPase inhibition, usual class: inhibitors. 210,000 tested, 0.35% active. AID 1457;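 also: IP1 builds up when IMPase is blocked and the TR-FRET signal falls; potency is read from the fitted curve at half-maximal effect; plate controls were basal vehicle for no effect and high inhibitor control for full effect; nearly all actives have a fitted effect of over 50% in size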
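CHO cells stably expressing M1 receptor (2000/well, cultured 16–30 h) treated 30 min at 37C with compound plus low lithium. Cytosolic IP1 by TR-FRET (665/620 ratio and 620 channel) after 10 min lysis; AC50 by Hill fit.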
* = called active by the depositor; [ ] = another dose, or the depositor's remark. In the library only some 11% were active in any assay of this set; here they are far more common. Unless noted, calls follow the shape of the dose curve; as a rule, active = well fitted curve in the direction sought with a large enough effect; inconclusive = small, poorly fitted or top-dose-only effect, or another doubt; inactive = no such curve, though single readings can be large; an effect the other way counts as inactive or inconclusive. Unless noted, % is scaled to controls: 0 for no effect and ±100 for the full control effect.

CC=C1C2C=C(C)CC1(N)c1ccc(=O)[nH]c1C2 (configuration not stated) was read as ALDH1A1 block -2% and IMPase Li inh 10%.
For COc1ccc(/C=N/Nc2cc(C)nc(-n3nc(C)cc3C)n2)c(OC)c1 the results were HPGD block inconclusive, ALDH1A1 block 1%, NPSR antag -57%, PNC inhibitor -1 and IMPase Li inh 8%.
COc1ccccc1CNC(=O)CSc1ccccc1 was read as ALDH1A1 block -1%, NPSR antag 0% and IMPase Li inh 0%.
`O=C(CCn1c(=O)sc2ccccc21)NCc1ccc2c(c1)OCO2` gave IMPase cell inh 6, HPGD block -9%, ALDH1A1 block inconclusive, NPSR antag -1%, PNC inhibitor -119* and IMPase Li inh 17%.
`COc1ccccc1CNC(=O)c1ccc(Br)o1` gave HPGD block 40µM*, ALDH1A1 block inconclusive, NPSR antag 17%, PNC inhibitor inconclusive and IMPase Li inh 12%.
For CCOC(=O)c1c(C)n(C)c2ccc(OCC(O)CN3C(=O)c4ccccc4S3(=O)=O)cc12 (configuration not stated) the results were IMPase cell inh -3, HPGD block -16%, ALDH1A1 block 2.5µM*, NPSR antag -25%[46.1 µM], PNC inhibitor 34 and IMPase Li inh 9%.
`CCN(CC)c1ccc(/C=N/n2c(C)cc(C)cc2=O)cc1` gave IMPase cell inh 7, HPGD block inconclusive, ALDH1A1 block 7.9µM*, NPSR antag -13%[7.67 µM], PNC inhibitor -123* and IMPase Li inh -12%[38.3 µM].
For O=C(CNCc1cccc2ccccc12)Nc1ccccc1[N+](=O)[O-] the results were ALDH1A1 block inconclusive, NPSR antag -3% and IMPase Li inh 11%.
Screening O=C(N/N=C/c1cccc(O)c1)c1cc(-c2ccc3c(c2)OCO3)n[nH]1 returned IMPase cell inh 12, HPGD block -15%, ALDH1A1 block 16%, NPSR antag -16%, PNC inhibitor 2 and IMPase Li inh 2%.
Screening C=CCN1C(=O)S/C(=C\c2ccc3c(c2)n(C)c(=O)n3C)C1=O returned HPGD block 14%, ALDH1A1 block 0.28µM*, NPSR antag 10%, PNC inhibitor 13 and IMPase Li inh 3%.
c1ccc(-n2nnnc2-c2cnc(-c3ccncc3)nc2-c2cccs2)cc1 was read as IMPase cell inh 14, HPGD block inconclusive, ALDH1A1 block inconclusive, NPSR antag inconclusive, PNC inhibitor -11 and IMPase Li inh 22%.
`CN1CCN(c2nc3c(c(=O)[nH]c(=O)n3C)n2CCCSc2nnnn2-c2ccccc2)CC1` gave ALDH1A1 block 22µM*, NPSR antag -14% and IMPase Li inh 1%.
CCOc1ccc(C(=O)NCCCn2ccnc2)cc1 was read as IMPase cell inh 1, HPGD block -2%, ALDH1A1 block 12%, NPSR antag -6%[46.1 µM], PNC inhibitor -12 and IMPase Li inh 26%[38.3 µM].
For CC(C)CC(=O)NN1CCCCC1 the results were IMPase cell inh 8, HPGD block -9%, ALDH1A1 block 12%, NPSR antag -13%[46.1 µM], PNC inhibitor -21 and IMPase Li inh 7%[38.3 µM].
`COc1ccc(C(=O)N2CCN(c3nnnn3-c3ccccc3)CC2)cc1OC` gave IMPase cell inh -2, HPGD block -1%, ALDH1A1 block 16µM*, NPSR antag 1%[46.1 µM], PNC inhibitor 11 and IMPase Li inh -3%[38.3 µM].
CCOC(=O)Nc1cc2c(cc1C(C)=O)OCO2 was read as IMPase cell inh -5, HPGD block inconclusive, ALDH1A1 block inconclusive, NPSR antag 9%[46.1 µM], PNC inhibitor 27 and IMPase Li inh -19%[38.3 µM].
For COC(=O)CSc1ncnc2c1cnn2Cc1ccccc1 the results were IMPase cell inh inconclusive, HPGD block -19%, ALDH1A1 block -5%, NPSR antag 14%[46.1 µM], PNC inhibitor -1 and IMPase Li inh inconclusive.
Screening CCCCNC(=O)c1sc(=S)n(-c2ccccc2OC)c1N returned IMPase cell inh inconclusive, HPGD block 32µM*, ALDH1A1 block 8.9µM*, NPSR antag -31%[46.1 µM], PNC inhibitor inconclusive and IMPase Li inh -24%[38.3 µM].
For CC(C)(C)C(=O)Nc1cc2nn(-c3ccccc3)nc2cc1Cl the results were IMPase cell inh 2, HPGD block inconclusive, ALDH1A1 block inconclusive, NPSR antag -22%[46.1 µM], PNC inhibitor 39 and IMPase Li inh 23%[38.3 µM].
For Nc1nc(SCc2ccc(Cl)cc2Cl)nc2nc3c(cc12)CCCC3 the results were HPGD block -28%, ALDH1A1 block 3%, NPSR antag -46%, PNC inhibitor -83* and IMPase Li inh 4%.
For COc1cccc(/C=N/Nc2nn3cnnc3c3ccccc23)c1 the results were IMPase cell inh 0, HPGD block inconclusive, ALDH1A1 block inconclusive, NPSR antag -14%[46.1 µM], PNC inhibitor -80* and IMPase Li inh 29%[38.3 µM].
O=C(c1ccc(CSc2nc3ccncc3[nH]2)cc1)N1CCCCC1 was read as HPGD block 0.56µM*, ALDH1A1 block 25µM*, NPSR antag 14%, PNC inhibitor 34 and IMPase Li inh -2%.
`CC1=CC(C)=Nc2ccc(C)cc2N1` gave IMPase cell inh -6, HPGD block -10%, ALDH1A1 block -1%, NPSR antag -7%[46.1 µM], PNC inhibitor inconclusive and IMPase Li inh 2%[38.3 µM].
`O=C(NCc1cccnc1)Nc1ccc2c(c1)OCO2` gave ALDH1A1 block 2%, NPSR antag -3% and IMPase Li inh 0%.
CCOC(=O)C1C(=O)CC(=O)CC1CC(C)SCC (configuration not stated) was read as IMPase cell inh -6, HPGD block -21%, ALDH1A1 block 13µM*, NPSR antag -10%[46.1 µM], PNC inhibitor -5 and IMPase Li inh 6%.
`Cc1ccc(C=Nc2ccccc2C(N)=O)cc1` gave IMPase cell inh -3, HPGD block inconclusive, ALDH1A1 block inconclusive, NPSR antag -5%[46.1 µM], PNC inhibitor -113* and IMPase Li inh -12%[38.3 µM].
For COc1ccc(OC)c2[nH]c(=O)c(CCNC(=O)Cc3cccs3)cc12 the results were ALDH1A1 block -1%, NPSR antag 4% and IMPase Li inh 3%.
CC(C)(C)C(=O)CC1(O)C(=O)N(Cc2ccccc2)c2ccccc21 (configuration not stated) was read as IMPase cell inh -6, HPGD block 1%, ALDH1A1 block 7.1µM*, NPSR antag inconclusive, PNC inhibitor -13 and IMPase Li inh 19%[38.3 µM].
`COC(=O)C1NN=C(C(=O)c2ccc(Cl)cc2)C1c1ccc(OC)cc1` (configuration not stated) gave HPGD block -18%, ALDH1A1 block 25µM*, NPSR antag -42%, PNC inhibitor 2 and IMPase Li inh 11%.
`COc1ccc(CCNC(=O)CN2CCN(c3ccccc3Cl)CC2)cc1` gave IMPase cell inh 8, HPGD block -2%, ALDH1A1 block 3.2µM*, NPSR antag -19%[46.1 µM], PNC inhibitor inconclusive and IMPase Li inh 41%[38.3 µM].
For COc1ccc(S(=O)(=O)N2CCOCC2)cc1NC(=O)c1ccc(-n2nc(C)cc2C)cc1 the results were NPSR antag -1%.
